Only some compounds are listed: those with a hit (about 2.5% of all), similar ones and a draw of the others.
ANO1 block: blocks the mouse calcium-activated chloride channel TMEM16A; HEK293 TMEM16A/YFP iodide influx fluorescence, ionomycin; normalized B-score (activity score, 25-100; higher = stronger inhibition) at 10 µM; 1.2% of 310,000 active; AID 588511;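 active = ratio plate-corrected score three or more library SD toward inhibition, starting fluorescence score within five deviations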;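 note: score derived from kinetic fluorescence span divided by baseline fluorescence per well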
CHT allo act: allosteric activators of human choline transporter CHT; CHT-expressing cells, membrane potential dye, choline EC20; active compounds read high; LV-AA mutant CHT in HEK293 cells; B-score at 10 µM; 0.49% of 310,000 active; AID 488977; Q9GZV3;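 active = initial fluorescence not abnormally high and integrated response B-score, plate-corrected, over 3 SD above library mean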
PKA-R1A activ: activators of PKA-R1A complex; P00514+P68181; PKA-R1A dissociation, Cy5-IP20 fluorescence polarization; scaled: DMSO 0%, 113 µM cGMP 100%; activation, % at 11.4 µM; 0.083% of 340,000 active; AID 504707;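 active = percent activation above the mean of all tested compounds plus 3 SD, cut at about 19% in these data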;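 note: higher means more PKAc released from R1A so a rise in polarization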
PKA-R2B activ: activators of human PKA-R2B complex; PKA-R2B holoenzyme dissociation, Cy5-IP20 fluorescence polarization; R2B truncated from residue 108, S112A mutant; 0% DMSO only, 100% 113 µM cGMP; 0.079% of 340,000 active; activation, % at 11.4 µM; P22694+P31323; AID 504700;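 active = activation above a cutoff set at the mean over all compounds plus 3 SD, cut at about 18% in these data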;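 note: higher means more holoenzyme dissociation and a rise in polarization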
Target sequence (P31323 whole entry, looked up, other chains not shown, the tested form may be a part): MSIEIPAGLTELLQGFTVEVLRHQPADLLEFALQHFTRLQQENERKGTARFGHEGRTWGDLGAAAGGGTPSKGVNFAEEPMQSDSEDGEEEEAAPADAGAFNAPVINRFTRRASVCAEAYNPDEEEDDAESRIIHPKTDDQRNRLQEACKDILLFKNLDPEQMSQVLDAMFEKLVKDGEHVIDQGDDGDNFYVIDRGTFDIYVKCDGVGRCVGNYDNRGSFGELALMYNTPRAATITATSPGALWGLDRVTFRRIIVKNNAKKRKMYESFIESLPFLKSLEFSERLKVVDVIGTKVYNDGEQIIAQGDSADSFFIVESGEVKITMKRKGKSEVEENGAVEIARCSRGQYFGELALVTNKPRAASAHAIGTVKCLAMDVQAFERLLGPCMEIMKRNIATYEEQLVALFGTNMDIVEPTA
CHT inh: inhibits the human high affinity choline transporter | Q9GZV3 | CHT-expressing cells, membrane potential dye, choline response; active compounds read low | B-score at 10 µM | 0.86% of 310,000 active;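 active = B-score over 3 SD under the library average, and starting fluorescence ratio not unusually high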;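 note: choline stimulus applied at its EC90 after an EC20 pre-addition; B-score computed on integrated fluorescence ratio after choline addition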
ANO1 activ: activates or potentiates the mouse TMEM16A chloride channel | Q8BHY3 | HEK293 TMEM16A/YFP-H148Q/I152L, iodide quench fluorescence; active compounds read low | B-score at 10 µM | 0.3% of 340,000 active | AID 623877;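 active = fluorescence-ratio B-score plate-corrected deviation score at least 3 library SD below zero, with starting fluorescence score within 5 deviations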;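 note: channel opened by trigger with iodide after compound preincubation; score built on the fluorescence ratio of max minus min over baseline; more negative score means more quench and so TMEM16A activation or potentiation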
* hit, by the source's call; i = inactive; . = no result shown.

SMILES	ANO1 block	CHT allo act	PKA-R1A activ	PKA-R2B activ	CHT inh	ANO1 activ
O=C(NC(=S)Nc1ccccc1N1CCCC1)c1ccco1	i	i	.	.	i	-6.9*
CCN(CC)CCOC(=O)c1ccc(NC(=O)c2ccc(Cl)c(S(=O)(=O)N3CCCCCC3)c2)cc1	25*	i	-6.0	-11.8	i	i
COC(=O)c1ccc(CSc2nc(-c3ccco3)cc(C(F)(F)F)n2)o1	i	i	-2.7	-3.7	i	-5.05*
CCCCCCn1c(N2CCCC2)nc2c1c(=O)n(C)c(=O)n2C	i	i	-9.9	-7.4	i	i
COc1ccc(CCNc2ncnc3c2oc2ccccc23)cc1OC	100*	i	7.9	-6.3	i	i
CCc1c(C)nc(SCC(=O)Nc2nc(-c3ccc(OC)cc3)cs2)[nH]c1=O	i	i	-8.5	-11.7	i	i
O=C1c2cccnc2-c2ncccc21	i	i	0.3	3.1	i	i
CCC1Oc2ccccc2N(CC(=O)NCc2ccco2)C1=O (centres undefined)	i	i	-10.6	1.6	i	i
Cc1ccc(C)c(OCCC(=O)OCC(=O)NCCc2ccc(S(N)(=O)=O)cc2)c1	i	i	2.2	-9.4	i	-4.77*
CCN1CCCC1Cn1cnc2c([nH]c3cccc(Cl)c32)c1=O (centres undefined)	i	i	-4.1	6.5	i	-10.5*
COc1ccc(CNCCC(c2ccc(OC(C)C)cc2)c2ccccc2OC)cc1 (centres undefined)	i	i	-11.8	-3.5	i	i
COc1ccc(C2=CC(=O)C[C@H](c3ccc(F)cc3)C2)cc1F	.	.	0.2	7.2	.	-6.63*
Fc1ccc(N2CCN(c3nc(-c4ccco4)cc(C(F)(F)F)n3)CC2)cc1	i	i	-5.7	-9.2	i	i
O=C(/C=C/c1ccc(O)c(O)c1)c1ccccc1O	100*	i	-2.9	-7.5	i	i
N#Cc1ccc(Oc2cccc3cccnc23)c([N+](=O)[O-])c1	i	i	-4.8	-6.0	i	-5.76*
O=C(CSc1nc2ncc(Cl)cc2[nH]1)Nc1ccccc1-c1ccccc1	100*	i	-0.2	-9.5	i	i
CCC(=O)c1ccc(OCC(=O)OCC(=O)Nc2ccc3c(c2)OCCO3)cc1	.	.	-16.0	-4.3	.	i
CCN(CCNC(=O)C1CCN(Cc2nc(-c3ccc(Cl)cc3)oc2C)CC1)c1ccccc1	100*	i	-10.7	-8.7	i	i
Cc1ccc(NS(=O)(=O)c2cc([N+](=O)[O-])ccc2NNC(=S)Nc2cccc(Cl)c2)c(C)c1	100*	i	-3.4	3.5	i	i
O=C(NNS(=O)(=O)c1ccccc1[N+](=O)[O-])c1ccccc1Cl	i	i	10.1	-3.4	i	i
CCOC(=O)c1c(CS(=O)(=O)c2ccccc2)n(C)c2cc(Br)c(O)c(CN(C)C)c12	i	i	1.3	8.6	i	i
COc1cc(/C=C(\C#N)C(=O)Nc2cccnc2)ccc1OC(C)C	i	i	-7.0	-0.8	i	i
CCOc1ccc(-c2cnc(NCc3cccc4ccccc34)n2CCOC)cc1	100*	i	-14.0	-1.3	i	i
CCc1ccccc1N(C)S(=O)(=O)c1ccc(-c2cc(C)no2)s1	i	i	-5.6	-19.2	i	-28.1*
Clc1ccc(CN2CCN(c3ncnc4scc(-c5cccs5)c34)CC2)cc1	25*	i	-6.8	-5.2	i	i
SMILES	ANO1 block	CHT allo act	PKA-R1A activ	PKA-R2B activ	CHT inh	ANO1 activ
Cc1ccc(CNc2ccc3c(c2)ncn3C(C)C)cc1	i	i	-13.9	-3.0	i	-13.4*
Cc1ccc(OCC(O)CNC2CCCC2)c(C)c1 (centres undefined)	i	i	6.5	1.1	i	i
COCCN(CCOC)C(=O)c1ccc(CSc2nc3ccccc3s2)cc1	25*	i	-13.9	3.2	i	i
N#CC(C(=O)NCCc1ccccc1)c1nc2ccccc2nc1N1CCCCC1 (centres undefined)	100*	i	-6.1	-8.7	i	i
COc1cc(/C=C(\C#N)c2nc3ccccc3s2)cc([N+](=O)[O-])c1O	.	.	-14.5	-1.1	.	-16.2*
Cc1cccc(NS(=O)(=O)c2ccc(C3CCCCC3)cc2)c1	25*	i	0.6	-2.3	i	i
COC(=O)Cn1cnc(C(=O)Nc2ccc(C)c(C)c2)n1	.	.	-3.6	-4.1	.	.
CC(NCC(=O)Nc1cc(S(=O)(=O)N2CCCCCC2)ccc1Cl)c1ccccc1 (centres undefined)	100*	i	-16.4	-10.3	i	i
O=C(NCCc1ccc(F)cc1)c1ccc(Cl)c(S(=O)(=O)N2CCOCC2)c1	.	.	-18.4	1.6	.	i
CCN(CC(=O)Nc1c(F)cccc1F)C(=O)Cc1ccc2c(c1)CCC2	i	i	-8.5	-10.6	i	i
CCCC1=NN(C(=O)C(=O)Nc2ccc(Br)cc2)C(O)(C(F)(F)F)C1 (centres undefined)	25*	i	-13.2	-6.1	i	i
COc1ccccc1N1CCN(C2CCCCC2NS(=O)(=O)c2ccc(Cl)cc2)CC1 (centres undefined)	i	i	-10.4	5.7	i	-32.7*
CNc1nc2c(N)ncnc2n1[C@H]1O[C@@H](CO)[C@H](O)[C@@H]1O	i	i	-7.7	7.2	-7.59*	i
O=C(O)C1(c2ccccc2)CCN(S(=O)(=O)c2ccc(F)c(F)c2)CC1	i	i	1.0	-17.3	i	i
COc1ccc(-c2csc(N(CCCN(C)C)C(=O)c3ccc(C)cc3)n2)cc1	i	i	-10.7	1.7	i	i
COc1cc(C(=O)CCN2CCC(c3ccccc3)C2)cc(OC)c1OC (centres undefined)	i	i	-1.4	-1.1	i	i
COc1cc(NC(=O)COc2ccc(C)c(C)c2)ccc1NC(=O)c1ccco1	i	i	5.3	3.5	i	i
COc1ccc(C2(c3ccc(OC)cc3)NC(=O)N(CC(=O)Nc3cc(C)ccc3OC)C2=O)cc1	i	i	3.1	-10.8	i	i
C=C(C)Cn1c(C)cc(C)c(S(=O)(=O)c2cccc(C)c2)c1=O	100*	i	-9.0	-13.3	i	i
COc1ccc(C(=O)/C=C/C(=O)N(CC(=O)NC2CCCCC2)Cc2ccccc2)c(O)c1	.	.	-1.3	-13.4	.	i
CN1C(=O)/C(=C\c2cc(N=Nc3ccccc3)ccc2O)SC1=S	100*	i	5.2	5.2	i	i
CCc1ccc(-c2nc(CN3CCC(C(=O)NCCN(CC)c4ccccc4)CC3)c(C)o2)cc1	i	i	-11.9	-6.8	i	i

Screening data deposited in PubChem by several laboratories.
